Results reported in the supplement of paper PMC6555819.

Tests used:
Assay in all cases: PBM binding z-score (relative to random genomic background probes); higher = stronger binding; sequences stand for … in GC…GCGATTGACAGCGTAGAATGAAGG
[1] = tested on: FXR:RXRa (NR concentration 270 nM, RXRa partner concentration 90 nM)
In short: (§1)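 Ligand-free nuclear receptor dimers were applied to custom Agilent 4×180K protein-binding microarrays whose double-stranded probes carried direct-repeat seeds, single-nucleotide variants, half-site ablations and random human genomic background sequences in 34-nt variable regions. Incubation lasted 1 h. Binding z-scores were computed against the random background probes from regression-normalized fluorescence.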

[2] = tested on: LXRa:RXRa (NR concentration 270 nM, RXRa partner concentration 90 nM)
In short: as §1

[3] = tested on: LXRa homodimer (NR concentration 270 nM)
In short: as §1

[4] = tested on: LXRb:RXRa (NR concentration 270 nM, RXRa partner concentration 90 nM)
In short: as §1

[5] = tested on: LXRb homodimer (NR concentration 270 nM)
In short: as §1

[6] = tested on: PPARa:RXRa (NR concentration 270 nM, RXRa partner concentration 90 nM)
In short: as §1

[7] = tested on: PPARg:RXRa (NR concentration 180 nM, RXRa partner concentration 90 nM)
In short: as §1

[8] = tested on: PPARg:RXRa 270nM:90nM, anti-RXR (NR concentration 270 nM, RXRa partner concentration 90 nM)
In short: as §1

[9] = tested on: PPARg:RXRa 30nM:10nM, anti-RXR (NR concentration 30 nM, RXRa partner concentration 10 nM)
In short: as §1

[10] = tested on: PPARg:RXRa 90nM:30nM, anti-RXR (NR concentration 90 nM, RXRa partner concentration 30 nM)
In short: as §1

[11] = tested on: PPARg:RXRa DBDmut IVT, anti-RXR (DBD mutation: RXRa K156A/R161A, NR concentration 270 nM, RXRa partner concentration 90 nM)
In short: as §1

[12] = tested on: PPARg:RXRa IVT, anti-PPARg (NR concentration 270 nM, RXRa partner concentration 90 nM)
In short: as §1

[13] = tested on: PPARg DBDmut:RXRa IVT, anti-PPARg (DBD mutation: PPARg1 K132A/R137A, NR concentration 270 nM, RXRa partner concentration 90 nM)
In short: as §1

[14] = tested on: PPARg DBDmut IVT, anti-PPARg (DBD mutation: PPARg1 K132A/R137A, NR concentration 270 nM)
In short: as §1

[15] = tested on: PPARg homodimer (NR concentration 180 nM)
In short: as §1

[16] = tested on: PXR:RXRa (NR concentration 270 nM, RXRa partner concentration 90 nM)
In short: as §1

[17] = tested on: PXR homodimer (NR concentration 270 nM)
In short: as §1

[18] = tested on: RARa:RXR (NR concentration 270 nM, RXRa partner concentration 90 nM)
In short: as §1

[19] = tested on: RARa homodimer (NR concentration 270 nM)
In short: as §1

[20] = tested on: RARb:RXRa (NR concentration 270 nM, RXRa partner concentration 90 nM)
In short: as §1

| Sequence | PBM binding z-score [1] | PBM binding z-score [2] | PBM binding z-score [3] | PBM binding z-score [4] | PBM binding z-score [5] | PBM binding z-score [6] | PBM binding z-score [7] | PBM binding z-score [8] | PBM binding z-score [9] | PBM binding z-score [10] | PBM binding z-score [11] | PBM binding z-score [12] | PBM binding z-score [13] | PBM binding z-score [14] | PBM binding z-score [15] | PBM binding z-score [16] | PBM binding z-score [17] | PBM binding z-score [18] | PBM binding z-score [19] | PBM binding z-score [20] |
| --- | --- | --- | --- | --- | --- | --- | --- | --- | --- | --- | --- | --- | --- | --- | --- | --- | --- | --- | --- | --- |
| TCATATAGGTACATGCTAGGTGAAAGTCCGATCT | 0.846 | 1.11 | 0.242 | 0.622 | 0.134 | 1.15 | 0.699 | 2.04 | 3.56 | 2.99 | 2.58 | 1.73 | 0.847 | 1.54 | 0.444 | 0.528 | 0.248 | 0.868 | 0.997 | 0.432 |
| GCTAGTTGGTCAGTAAAAGGTCACAGACCGGTCG | 3.72 | 4.57 | 4.2 | 4.1 | 0.607 | 5.07 | 3.41 | 4.95 | 2.71 | 4.5 | 1.25 | 3.03 | -0.272 | 0.44 | 3.83 | 4.92 | 1.24 | 6.32 | 1.97 | 4.51 |
| CTCCAAAGGTCGTGCTCAGGTGAGTATACCAAAC | 5.95 | 4.42 | 0.227 | 3.67 | 0.361 | 5.08 | 3.62 | 4.58 | 1.3 | 3.35 | 0.883 | 1.49 | -0.0777 | -0.509 | 2.56 | 3.53 | 0.561 | 4.78 | 0.196 | 4.08 |
| CCTTACGTGTCACTCCAGGTTATAGCATCGGAGT | 1.96 | 5.55 | 2.04 | 1.89 | 1.05 | 0.862 | 0.466 | 0.288 | -0.302 | -0.0102 | 1.84 | 1.44 | 0.74 | 0.788 | 1.64 | 1.44 | 0.593 | 0.864 | 1.76 | 1.16 |
| CAGCCTAGGTCAGGGCCAGTCTAGGAGGAACGTT | 1.43 | 0.988 | -0.566 | 0.24 | -1.33 | 2 | 0.484 | 0.9 | -0.591 | 0.125 | 1.23 | 1.44 | -1.02 | -1.49 | 0.16 | 0.386 | -0.83 | 1.06 | -0.6 | 3.28 |
| GCAGACAGGTGAAACGCAGGCAACTCAGGGTGGC | -0.553 | -0.232 | -0.806 | -0.499 | -1.09 | 0.513 | 0.448 | -0.314 | -0.566 | -0.565 | 0.648 | 0.278 | -0.31 | -0.728 | -0.411 | -0.21 | -0.499 | 0.0177 | -0.602 | 0.594 |
| TCAAATAGGTAAATGCTAGGTGAAAGTCCGATCT | 1.32 | 0.737 | -0.0235 | 0.834 | -0.239 | 1.52 | 0.685 | 2.74 | 4.4 | 3.68 | 3.54 | 2.47 | 0.483 | 0.699 | 0.99 | 0.653 | 0.443 | 1.16 | 1.43 | 0.7 |
| GCGACTGGAGCATCAGCAGGTTACCATAACTTAA | -0.588 | -0.33 | -0.742 | -0.376 | -1.27 | 0.165 | 0.329 | -0.223 | -0.632 | -0.253 | 0.414 | 0.0135 | -1.51 | -0.56 | -0.607 | -0.228 | -0.687 | 0.0402 | -1.07 | -0.26 |
| CCTGCTAGGTCATGGTCAGCTCATCTACAGTATG | 3.3 | 2.63 | 0.179 | 1.95 | 0.157 | 3.42 | 2.25 | 2.85 | 0.448 | 1.72 | 4.36 | 3.86 | -0.0537 | -0.157 | 1.09 | 1.52 | -0.186 | 2.4 | 0.349 | 4.08 |
| CGAACTAGGTGATCCAGGACAGTGAATACATTGA | -0.144 | -0.403 | -0.0294 | -0.189 | -0.452 | 1.76 | 2.3 | 1.72 | 0.625 | 1.09 | 5.95 | 5.54 | 1.12 | 0.847 | 0.425 | -0.38 | 0.369 | 0.202 | 0.271 | 0.0644 |
| TAGCCTAGGTCATTCAGGGGCCAGTTTAGAAAGC | 4.19 | 3.81 | 1 | 3.32 | 0.887 | 3.8 | 1.98 | 2.15 | 0.497 | 1.59 | 1.47 | 2.77 | 0.115 | 0.428 | 0.877 | 2.37 | -0.0546 | 3.52 | -0.367 | 3.61 |
| ACTAGCAGGCCAAGTTTGGGTCACTCACACAAAG | 0.272 | 0.288 | -0.0849 | 0.693 | -0.282 | 1.41 | 0.507 | 0.233 | -0.397 | -0.0603 | 0.874 | 1.38 | -1.02 | 0.437 | 0.553 | 0.973 | 0.229 | 1.62 | -0.272 | 2.06 |
| AATACATGGTCACTAGGCCAGAGTAGGTACGAAT | -0.31 | -0.00437 | -0.0579 | -0.301 | -0.193 | 0.587 | 1.65 | 1.15 | 0.153 | 0.688 | 1.04 | 2.74 | 0.798 | 1.09 | 0.338 | -0.198 | -0.158 | -0.153 | -0.0326 | 1.14 |
| TAGCCTAGGTCATTCAGGGGACAGTATAGAAAGC | 4.83 | 4.05 | 1.41 | 3.39 | 1.57 | 3.96 | 2.88 | 2.81 | 0.785 | 1.62 | 2.17 | 3.28 | 0.412 | 0.909 | 1.58 | 2.58 | 0.0541 | 3.72 | 0.228 | 4.09 |
| GGAACGAGGGCAAAGATGATAGCATCTGTCGACG | 0.376 | 0.281 | -0.604 | 0.258 | -0.642 | 2.65 | 3.63 | 4.6 | 2.92 | 4.39 | 3.87 | 3.02 | -0.58 | 0.0962 | 0.289 | 0.215 | -0.309 | 0.189 | -0.373 | 1.98 |
